Shown are actives, neighbours in structure and some others; about 4.6% of the full set was active somewhere.
D1 PAM – Potentiators of Human D1 Dopamine Receptor: qHTS; D(1A) dopamine receptor (Homo sapiens), P21728; HEK293 TREx D1 cells, calcium flux, dopamine EC20 potentiation; potentiation, % at 10 µM; hit rate 0.036% among 360,000; AID 504651, 2011; in the data active = potentiation above about 30%
TRHR agonist – qHTS for Small Molecule Agonists and Allosteric Enhancers of Human TRH Receptor: Primary Screen for Agonists; TRHR cells, calcium flux fluo-8, FDSS agonist mode; activation, % at 2 µM; hit rate 0.18% among 360,000; AID 493084, 2011
Target sequence (P34981 whole entry, looked up): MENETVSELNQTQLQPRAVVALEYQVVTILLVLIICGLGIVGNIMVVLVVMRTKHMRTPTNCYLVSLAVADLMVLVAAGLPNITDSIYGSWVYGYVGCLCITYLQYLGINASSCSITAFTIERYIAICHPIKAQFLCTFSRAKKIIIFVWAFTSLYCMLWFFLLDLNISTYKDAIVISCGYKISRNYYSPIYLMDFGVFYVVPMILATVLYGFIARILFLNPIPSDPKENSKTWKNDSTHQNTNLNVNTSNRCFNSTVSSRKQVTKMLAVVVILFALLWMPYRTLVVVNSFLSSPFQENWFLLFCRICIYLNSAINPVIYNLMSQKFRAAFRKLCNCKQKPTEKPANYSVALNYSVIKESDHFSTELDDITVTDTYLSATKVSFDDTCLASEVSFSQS
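Steps: seed TRHR cells overnight; add fluo-8 no-wash Ca dye, RT 30 min–1.5 h; record 10 s baseline; pin-transfer compounds; monitor fluorescence 1 cycle/s for the agonist window. Calcium increases flag candidate agonists.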
D1 agonist – Allosteric Agonists of the Human D1 Dopamine Receptor: qHTS; activation, % at 2 µM; hit rate 1% among 360,000; D(1A) dopamine receptor (Homo sapiens), P21728; HEK293 T-REx D1 cells, calcium flux, agonist mode
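Agonism was scored from calcium flux recorded over 180 s (1 read/s) after pintool compound addition, following a 10-cycle baseline. Cells were inducible force-coupled HEK293 TREx D1, plated overnight at 30 C and loaded with no-wash calcium dye.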
TRHR PAM – qHTS for Small Molecule Agonists and Allosteric Enhancers of Human TRH Receptor: Primary Screen for Enhancers. Thyrotropin-releasing hormone receptor (Homo sapiens), P34981. TRHR cells, fluo-8 calcium fluorescence, EC20 TRH enhancement. enhancement, % at 2 µM. hit rate 0.66% among 360,000. AID 493056, 2011; in the data active = enhancement above about 30%
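Enhancer read-out: after compound pinning and an initial kinetic agonist-mode read, an EC20 of TRH (10 nM final) was injected and fluo-8 calcium signal (Ex 480/Em 530) followed at 1 s/cycle for 100 cycles in TRHR-expressing cells.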
D1 antagonist – Antagonist of Human D 1 Dopamine Receptor: qHTS; D(1A) dopamine receptor (Homo sapiens), P21728; HEK293 TREx D1 cells, calcium flux, dopamine EC80; active compounds read low; activity change, negative = inhibition, % at 10 µM; hit rate 3.2% among 360,000; in the data active = activity change below about -30%
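Cells carrying a force-coupled, tetracycline-inducible human D1 receptor report calcium flux. Each well gets a 10 s baseline, compound with 180 s monitoring, then an EC80 dopamine stimulus with a second 180 s kinetic read.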
Each line names hits and unclear results; the compound was inactive in the other large screens. Cut-off read from the data, not from the text of the source, unless noted: active = activation above about 30%; inactive = the rest.

Cc1nc(NC(=O)C2CC2)sc1C(=O)Nc1ccc(Br)cc1	none
O=C(Nc1ccc(Cl)cc1)Nc1ccon1	none
Cc1cccc(NC(=O)CCS(=O)(=O)c2cc(Br)cc3c2N(C(=O)C2CC2)CC3)c1C	none
Cc1ccccc1OCCCCCNCCO	none
Cc1ccc(C)c(OCc2nnc(SCC(=O)NCc3ccc4c(c3)OCO4)o2)c1	none
Cc1ccc(C(=O)COC(=O)c2ccc(Cl)c(N)c2)s1	none (no result: D1 PAM)
Nc1sc2c([n+]1CCCS(=O)(=O)[O-])CCCC2	D1 antagonist -31.1
O=C(CCS(=O)(=O)c1ccc(Cl)cc1)Nc1ccc(F)cc1	none
CCOC(=O)C1CCN(Cc2oc(CO)cc(=O)c2O)CC1	TRHR PAM 30
CCCCN1CNC(=S)N(c2ccccc2OCC)C1	none
CCc1ccc(S(=O)(=O)c2nnn3c2nc(NC(C)C)c2sccc23)cc1	D1 antagonist -33
CCn1c(COc2ccccc2C)nnc1SCC(=O)OC	none
Cc1ccc(NCC(=O)c2ccc(C)cc2)cc1	none
Cc1ccc(CN(Cc2ccco2)C(=O)COc2ccc(C(C)C)cc2)cc1	D1 agonist 46.2, D1 antagonist -55.8
Cc1ccc(C(=O)c2sc(Nc3ccccc3)c(C#N)c2N)cc1	none
COC(=O)C1=CO[C@@H](C)[C@H]2CN3CCc4c([nH]c5ccccc45)[C@@H]3C[C@H]12	D1 antagonist -52.0
O=C1CCCN1c1ncc(S(=O)(=O)c2ccc([N+](=O)[O-])cc2)s1	D1 antagonist -47
CCOC(=O)c1c(NC(=O)/C=C/c2ccc(C)cc2)sc2c1CCCC2	D1 agonist 39
CCn1c(CCNC(=O)c2ccc(OC)cc2)nnc1SCc1ccc(Cl)c(Cl)c1	none
COC(=O)c1c(-n2cnnn2)sc(C)c1C	none
O=c1[nH]c(CN2CCN(c3ccc(F)cc3)CC2)nc2ccccc12	TRHR PAM 34
COCc1[nH][nH]c(=O)c1C=Nc1ccc(OC(F)(F)F)cc1	D1 antagonist -33
Fc1ccc(Nc2c3c(nc4ccccc24)CCC3)cc1	D1 antagonist -41
O=C(NCCN1CCN(c2cccc(Cl)c2)CC1)Nc1ccccc1	none
CC1CCCN(CCCNC(=O)c2ccc3c(c2)N(Cc2ccc(F)cc2)C(=O)c2ccccc2S3=O)C1 (stereo unspecified)	D1 agonist 39
COc1ccc(C)cc1Nc1n[n+](-c2ccccc2)c(-c2ccc(OC)c(OC)c2OC)s1	D1 antagonist -37
Nc1nonc1C(=O)NC(c1ccccc1)c1ccccc1	D1 antagonist -36
Cc1ccccc1NC(=S)NC(C)C(c1ccccc1)N1CCN(C)CC1 (stereo unspecified)	none
CCOc1ccc(NC(=O)CN2C(=O)C(c3ccccc3)=NC23CCC(C)CC3)cc1 (stereo unspecified)	none
O=P(O)(CCc1ccccn1)CN1CCCCC1	D1 antagonist -32
Cc1ccc(CNC(=O)c2cnc(N(C)C)nc2)cc1	D1 antagonist -42
CN(Cc1cc(-c2ccccc2)on1)C(=O)c1cc(COc2c(F)cccc2F)on1	TRHR PAM 34
Cc1c(N2C(=O)/C(=C\c3ccc(N(C)C)cc3)N(C)C2=S)c(=O)n(-c2ccccc2)n1C	D1 agonist 38
COCCCC1CCN(Cc2nc(-c3ccccc3)no2)CC1	none
Cc1cc(=O)oc2cc(OC(=O)c3nn(C(C)C)c(=O)c4ccccc34)ccc12	none
CSC1=NSC2=NC(=O)/C(=C\c3coc4ccccc4c3=O)C(=N)N12	TRHR agonist 121, D1 agonist 306, D1 antagonist -48
Cc1noc(C)c1C(=O)NCCCc1ccccc1	none
O=S(=O)(c1cccc(-c2cn3ccccc3n2)c1)N1CCCCC1	D1 antagonist -47
CCN(CC(=O)NCc1cccs1)C(=O)/C=C/c1ccc(OC)cc1OC	none
C/C(=N\NC(=O)Cc1ccc(Cl)cc1)c1ccc(F)cc1	none
Cc1noc(C)c1S(=O)(=O)NC1CCN(Cc2ccccc2)CC1	D1 antagonist -41
CSc1ccccc1OCc1cc(C(=O)NC(C)CCn2cccn2)no1 (stereo unspecified)	none
O=C(NCCc1ccccc1)c1ccc(CSc2nc3ccncc3n2Cc2ccccc2)cc1	D1 antagonist -31
O=C(NC(=S)Nc1ccc2cn[nH]c2c1)c1ccccc1	D1 antagonist -35
Cc1ccc(C(=O)N/C(=C\c2cccc([N+](=O)[O-])c2)C(=O)OCN2C(=O)c3ccccc3C2=O)cc1	D1 antagonist -48
COc1ccccc1NC(=S)NCC1CCC(CNC(=S)Nc2ccccc2OC)CC1 (stereo unspecified)	D1 antagonist -85
Fc1ccc(-n2ncc3c(NCCCn4ccnc4)ncnc32)cc1	none
CCOc1ccc(C(=O)CC(NCc2cccs2)C(=O)O)cc1 (stereo unspecified)	D1 antagonist -30.0
COc1ccc(OC)c(NC(=S)Nc2ccccc2)c1	none
C/C(=N\O)c1ccc(Cl)c(Cl)c1	D1 antagonist -49
COc1cccc(-c2c(C(=O)N/N=C/c3cccs3)nnn2-c2nonc2N)c1	D1 agonist 61
CCOc1ccc(CSC(=N)N)cc1	none
O=C(CCOc1ccccc1)Nc1ccccc1[N+](=O)[O-]	none
CCn1c(O)c(/C=C2\C=Nc3ccccc32)sc1=O	none
Cc1cccc(N(CC(=O)NCCSCc2cccc(Cl)c2)S(=O)(=O)c2ccccc2)c1C	D1 agonist 31
CCN(CCNS(=O)(=O)c1ccc2c(c1)oc(=O)n2C)c1ccccc1	D1 antagonist -31
O=C(CCCn1c(SCC(=O)NCC2CCCO2)nc2ccccc2c1=O)NCc1ccccc1 (stereo unspecified)	none
Cc1ccc(-c2nnc(Nc3ccc(C(N)=O)cc3)c3ccccc23)cc1S(=O)(=O)N1CCCCC1	none
